Experimental data published in PubChem BioAssay (EPA / NIEHS).
Several values for one entry are separate records, joined by “and”; a condition that tells them apart may be missing. Equal entries are not always repeated. Inconclusive results are not listed. The source holds several records for some structures; these can differ, active in one and inactive in another. Activity calls are given as the source filed them. Rule for the calls, unless noted: active = hit-call score of the fitted dose curve at least 0.9, where 1 is the maximum; inactive = score below 0.9.

How the values were obtained:
[1] = read-out: Monocyte Chemoattractant Protein-1 (MCP1), CCL2 (gene 6347); assay: BSK_SAg_MCP1: BioMAP Diversity Plus: SAg Assay for Monocyte Chemoattractant Protein-1 (MCP1) Biomarker Activity (AID 2283090); details: primary human HUVEC with PBMC; actives raise or lower the signal
Summary of the method: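 Values derive from bidirectional fitting of ELISA-measured MCP1 against DMSO controls. Readings were taken 24 h after dosing human vascular endothelial cells co-cultured with peripheral blood mononuclear cells under superantigen stimulation.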

[2] = read-out: E-selectin (Homo sapiens) (UniProt P16581); assay: BSK_SAg_Eselectin: BioMAP Diversity Plus: SAg Assay for Eselectin Biomarker Activity (AID 2283091); details: primary human HUVEC with PBMC; actives raise or lower the signal
Summary of the method: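 Human umbilical vein endothelial cells co-cultured with peripheral blood mononuclear cells, SAg system. E-selectin is measured by ELISA 24 h after dosing and fitted bidirectionally against DMSO. Cytotoxicity is checked by SRB staining of parallel cultures.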

[3] = read-out: Monokine induced gamma interferon (MIG), CXCL9 (gene 4283); assay: BSK_SAg_MIG: BioMAP Diversity Plus: SAg Assay for Monokine induced gamma interferon (MIG) Biomarker Activity (AID 2283092); details: primary human HUVEC with PBMC; actives raise or lower the signal
Summary of the method: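 Endothelial cells and PBMC were co-cultured, exposed to test chemicals, and sampled 24 h later. MIG was measured by ELISA, and responses were fitted in both directions relative to DMSO.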

[4] = BSK_SAg_PBMCCytotoxicity: PBMC Cytotoxicity Assessment in the BioMAP Diversity Plus: SAg Assay (AID 2283093); details: primary human HUVEC with PBMC;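 note: PBMC viability measured as Alamar Blue reduction fluorescence at 546/580 nm; fitted both ways against DMSO so a hit may be loss or gain of signal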;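 for AC50: PBMC superantigen activated with SEB plus TSST-1 one hour after compound addition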
Summary of the method: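 Alamar Blue reduction (6 h, 546/580 nm) reports PBMC cytotoxicity after 90 h superantigen activation (SEB, TSST-1; 20 ng/mL final each) with 1 h compound pre-treatment. Gain or loss of signal fitted versus DMSO.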

[5] = read-out: Interleukin-8 (IL8), CXCL8 (gene 3576); assay: BSK_SAg_IL8: BioMAP Diversity Plus: SAg Assay for Interleukin-8 (IL8) Biomarker Activity (AID 2283094); details: primary human HUVEC with PBMC; actives raise or lower the signal
Summary of the method: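 ELISA readout of IL-8 from a superantigen-activated endothelial/PBMC primary human co-culture, taken 24 h post-dosing and fitted in both directions against DMSO; parallel SRB total-protein staining flags overt cytotoxicity.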

[6] = BSK_SAg_Proliferation: Cell Proliferation Assessment in the BioMAP Diversity Plus: SAg Assay (AID 2283095); details: primary human HUVEC with PBMC;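 note: relative cell number as total protein by SRB absorbance in sub-confluent culture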
Summary of the method: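 Relative cell number in the endothelial cell/PBMC co-culture was quantified at 96 h by SRB staining (0.1% SRB, 10% TCA fixation, read at 560 nm). Curves were fitted in both directions relative to DMSO baseline.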

[7] = BSK_SAg_SRB: Viability Assessment in the BioMAP Diversity Plus: SAg Assay (AID 2283096); details: primary human HUVEC with PBMC;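 note: cells read one day after compound addition; hits may be either gain or loss of signal compared with DMSO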
Summary of the method: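 This overt-cytotoxicity endpoint quantifies protein in human endothelial/PBMC co-cultures at 24 h using SRB absorbance (560 nm) after trichloroacetic acid fixation. Values reflect signal change from the DMSO negative control, fitted bidirectionally.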

[8] = biological target: human CYP19A1, CYP19A1 (gene 1588) (UniProt P11511); assay: NVS_ADME_hCYP19A1: NovaScreen (NVS) CYP450-related Enzyme Activity (ADME) Assay for human CYP19A1 (AID 2283098; active = hit-call score of the fitted dose curve at least 0.9, where 1 is the maximum;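 for AC50: potency for inhibitors seen as loss of fluorescent enzyme signal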)
Chain of human CYP19A1, CYP19A1 (gene 1588) (P11511 whole entry, looked up): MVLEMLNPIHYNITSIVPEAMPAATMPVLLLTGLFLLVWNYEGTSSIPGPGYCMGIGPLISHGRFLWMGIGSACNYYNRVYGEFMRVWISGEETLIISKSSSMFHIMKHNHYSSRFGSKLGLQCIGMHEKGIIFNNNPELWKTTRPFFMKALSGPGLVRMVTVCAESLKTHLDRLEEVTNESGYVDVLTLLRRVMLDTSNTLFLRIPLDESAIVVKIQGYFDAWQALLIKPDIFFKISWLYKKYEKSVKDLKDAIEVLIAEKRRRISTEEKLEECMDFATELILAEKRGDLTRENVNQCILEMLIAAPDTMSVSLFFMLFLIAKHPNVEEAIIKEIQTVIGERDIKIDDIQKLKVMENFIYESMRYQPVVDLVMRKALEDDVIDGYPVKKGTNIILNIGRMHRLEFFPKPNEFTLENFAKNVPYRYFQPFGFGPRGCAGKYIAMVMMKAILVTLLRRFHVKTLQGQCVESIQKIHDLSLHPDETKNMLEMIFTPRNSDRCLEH
Summary of the method: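 Compounds were first screened at 10 uM in duplicate against purified enzyme, with a fluorogenic substrate and fluorescence intensity detection after 0.5 h. Inhibition appears as reduced signal against acetonitrile control.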

[9] = biological target: human CYP2C8, CYP2C8 (gene 1558) (UniProt P10632); assay: NVS_ADME_hCYP2C8: NovaScreen (NVS) CYP450-related Enzyme Activity (ADME) Assay for human CYP2C8 (AID 2283104)
Chain of human CYP2C8, CYP2C8 (gene 1558) (P10632 whole entry, looked up): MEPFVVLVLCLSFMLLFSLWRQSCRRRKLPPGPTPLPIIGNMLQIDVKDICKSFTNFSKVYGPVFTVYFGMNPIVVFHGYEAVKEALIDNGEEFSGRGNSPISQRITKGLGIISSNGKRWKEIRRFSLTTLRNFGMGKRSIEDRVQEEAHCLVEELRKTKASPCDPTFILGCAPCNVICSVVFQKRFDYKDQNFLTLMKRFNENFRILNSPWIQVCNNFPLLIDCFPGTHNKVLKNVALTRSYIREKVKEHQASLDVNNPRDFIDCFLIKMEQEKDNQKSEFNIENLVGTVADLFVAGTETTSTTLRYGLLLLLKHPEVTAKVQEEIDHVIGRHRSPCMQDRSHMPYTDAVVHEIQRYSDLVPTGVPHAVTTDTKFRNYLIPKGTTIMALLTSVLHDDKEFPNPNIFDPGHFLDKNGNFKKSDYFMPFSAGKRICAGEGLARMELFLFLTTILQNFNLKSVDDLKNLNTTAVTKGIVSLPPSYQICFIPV
Summary of the method: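 Fluorescence readout of substrate turnover by recombinant CYP2C8 after 0.5 h, baseline acetonitrile. Single-concentration duplicate screen at 10 uM preceded singleton concentration series (max 20 uM) for compounds passing the inhibition threshold.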

[10] = biological target: human CYP2C9, CYP2C9 (gene 1559) (UniProt P11712); assay: NVS_ADME_hCYP2C9: NovaScreen (NVS) CYP450-related Enzyme Activity (ADME) Assay for human CYP2C9 (AID 2283108; active = hit-call score of the fitted dose curve at least 0.9, where 1 is the maximum)
Chain of human CYP2C9, CYP2C9 (gene 1559) (P11712 whole entry, looked up): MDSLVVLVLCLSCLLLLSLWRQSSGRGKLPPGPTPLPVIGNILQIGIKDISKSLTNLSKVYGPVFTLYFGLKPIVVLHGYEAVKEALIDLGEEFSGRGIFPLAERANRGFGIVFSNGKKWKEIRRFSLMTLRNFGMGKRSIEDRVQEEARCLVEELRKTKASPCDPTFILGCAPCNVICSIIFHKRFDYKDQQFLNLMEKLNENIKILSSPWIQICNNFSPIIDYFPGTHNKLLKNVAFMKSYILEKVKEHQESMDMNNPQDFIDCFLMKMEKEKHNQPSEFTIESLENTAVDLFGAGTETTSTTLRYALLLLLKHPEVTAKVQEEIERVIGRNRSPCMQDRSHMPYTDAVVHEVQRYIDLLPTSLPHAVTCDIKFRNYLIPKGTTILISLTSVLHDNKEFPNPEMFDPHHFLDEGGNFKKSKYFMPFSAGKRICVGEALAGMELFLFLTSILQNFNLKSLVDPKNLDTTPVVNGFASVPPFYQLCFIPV
Summary of the method: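 Cell-free assay of recombinant human CYP2C9 produced in Sf9 cells, with enzyme activity read by fluorescence intensity 0.75 h after compound addition. Loss of signal versus an acetonitrile negative control indicates inhibition. Primary screen used 10 uM in duplicate; actives were retested in concentration series.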

[11] = biological target: human CYP4F12, CYP4F12 (gene 66002) (UniProt Q9HCS2); assay: NVS_ADME_hCYP4F12: NovaScreen (NVS) CYP450-related Enzyme Activity (ADME) Assay for human CYP4F12 (AID 2283111; active = hit-call score of the fitted dose curve at least 0.9, where 1 is the maximum)
Chain of human CYP4F12, CYP4F12 (gene 66002) (Q9HCS2 whole entry, looked up): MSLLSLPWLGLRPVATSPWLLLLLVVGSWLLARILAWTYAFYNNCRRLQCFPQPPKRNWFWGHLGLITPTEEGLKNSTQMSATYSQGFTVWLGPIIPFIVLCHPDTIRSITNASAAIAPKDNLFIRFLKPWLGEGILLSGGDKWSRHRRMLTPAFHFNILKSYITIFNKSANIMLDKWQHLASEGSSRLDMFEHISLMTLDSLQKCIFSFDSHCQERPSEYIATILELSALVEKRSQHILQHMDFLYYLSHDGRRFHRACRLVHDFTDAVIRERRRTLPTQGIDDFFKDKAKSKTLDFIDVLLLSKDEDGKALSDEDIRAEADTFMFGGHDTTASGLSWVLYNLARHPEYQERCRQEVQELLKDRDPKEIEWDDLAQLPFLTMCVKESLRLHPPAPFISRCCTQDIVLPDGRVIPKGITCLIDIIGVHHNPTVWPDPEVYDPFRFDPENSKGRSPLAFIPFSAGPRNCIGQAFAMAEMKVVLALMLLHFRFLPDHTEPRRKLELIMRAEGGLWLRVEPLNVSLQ
Summary of the method: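 Recombinant enzyme with a fluorescent substrate, signal read at 0.5 h post-dose; activity loss analysed relative to acetonitrile. Compounds first run in duplicate at 10 uM, with follow-up concentration-response testing of actives.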

[12] = biological target: human CYP2A6, CYP2A6 (gene 1548) (UniProt P11509); assay: NVS_ADME_hCYP2A6: NovaScreen (NVS) CYP450-related Enzyme Activity (ADME) Assay for human CYP2A6 (AID 2283099; active = hit-call score of the fitted dose curve at least 0.9, where 1 is the maximum)
Chain of human CYP2A6, CYP2A6 (gene 1548) (P11509 whole entry, looked up): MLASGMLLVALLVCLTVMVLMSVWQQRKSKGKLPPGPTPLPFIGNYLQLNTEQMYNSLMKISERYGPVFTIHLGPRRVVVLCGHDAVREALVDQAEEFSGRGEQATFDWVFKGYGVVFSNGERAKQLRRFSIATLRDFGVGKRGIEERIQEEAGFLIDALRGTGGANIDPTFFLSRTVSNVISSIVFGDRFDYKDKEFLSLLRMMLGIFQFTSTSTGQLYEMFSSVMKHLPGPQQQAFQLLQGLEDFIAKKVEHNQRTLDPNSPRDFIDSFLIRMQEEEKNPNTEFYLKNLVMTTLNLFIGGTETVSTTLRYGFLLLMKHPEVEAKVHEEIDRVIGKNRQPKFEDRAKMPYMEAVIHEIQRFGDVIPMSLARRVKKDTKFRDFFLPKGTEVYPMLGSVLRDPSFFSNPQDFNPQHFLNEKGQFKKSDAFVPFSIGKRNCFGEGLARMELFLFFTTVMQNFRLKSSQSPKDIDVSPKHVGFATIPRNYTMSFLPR
Summary of the method: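 Recombinant human CYP2A6 expressed in insect cells, cell-free; fluorogenic substrate turnover read by fluorescence intensity 0.5 h after dosing. Primary screen 10 uM in duplicate, then concentration-response up to 20 uM; acetonitrile as negative control.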

[13] = biological target: human CYP1A1, CYP1A1 (gene 1543) (UniProt P04798); assay: NVS_ADME_hCYP1A1: NovaScreen (NVS) CYP450-related Enzyme Activity (ADME) Assay for human CYP1A1 (AID 2283100; active = hit-call score of the fitted dose curve at least 0.9, where 1 is the maximum)
Chain of human CYP1A1, CYP1A1 (gene 1543) (P04798 whole entry, looked up): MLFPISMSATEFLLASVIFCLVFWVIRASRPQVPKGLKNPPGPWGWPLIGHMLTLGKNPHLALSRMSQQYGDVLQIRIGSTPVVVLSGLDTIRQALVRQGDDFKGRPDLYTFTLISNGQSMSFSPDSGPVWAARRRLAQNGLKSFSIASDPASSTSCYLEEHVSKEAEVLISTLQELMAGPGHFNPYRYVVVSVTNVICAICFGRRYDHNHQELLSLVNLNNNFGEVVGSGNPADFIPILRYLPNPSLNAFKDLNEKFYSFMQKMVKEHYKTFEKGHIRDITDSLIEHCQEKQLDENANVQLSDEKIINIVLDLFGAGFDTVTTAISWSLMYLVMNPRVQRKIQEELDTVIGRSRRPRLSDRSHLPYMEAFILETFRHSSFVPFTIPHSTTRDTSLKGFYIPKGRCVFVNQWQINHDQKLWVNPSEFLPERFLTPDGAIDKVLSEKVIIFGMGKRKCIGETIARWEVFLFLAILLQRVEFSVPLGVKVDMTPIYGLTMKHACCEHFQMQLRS
Summary of the method: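 Recombinant CYP1A1 with a fluorogenic substrate, cell-free, read 1 h after dosing; acetonitrile as negative control. Single-concentration screen at 10 uM in duplicate, then concentration-response up to 20 uM for chemicals meeting ~30% inhibition threshold.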

[14] = biological target: Cytochrome P450 3A4 (Homo sapiens) (UniProt P08684); assay: NVS_ADME_hCYP3A4: NovaScreen (NVS) CYP450-related Enzyme Activity (ADME) Assay for human CYP3A4 (AID 2283110; active = hit-call score of the fitted dose curve at least 0.9, where 1 is the maximum)
Chain of Cytochrome P450 3A4 (Homo sapiens) (P08684 whole entry, looked up): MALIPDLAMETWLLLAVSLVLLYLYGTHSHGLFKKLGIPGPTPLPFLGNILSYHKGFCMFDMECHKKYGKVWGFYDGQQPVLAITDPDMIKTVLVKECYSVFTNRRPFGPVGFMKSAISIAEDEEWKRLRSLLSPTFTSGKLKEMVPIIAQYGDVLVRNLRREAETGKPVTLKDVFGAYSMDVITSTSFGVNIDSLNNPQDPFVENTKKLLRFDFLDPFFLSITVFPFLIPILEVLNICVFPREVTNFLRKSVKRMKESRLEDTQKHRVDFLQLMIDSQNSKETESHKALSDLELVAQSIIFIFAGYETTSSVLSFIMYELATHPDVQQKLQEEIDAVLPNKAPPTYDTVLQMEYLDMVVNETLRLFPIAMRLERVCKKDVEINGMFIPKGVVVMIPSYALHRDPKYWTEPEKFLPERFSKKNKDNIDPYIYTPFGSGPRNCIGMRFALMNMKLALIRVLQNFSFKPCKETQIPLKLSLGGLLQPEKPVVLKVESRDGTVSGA
Summary of the method: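 Activity is derived from decreased fluorescence intensity relative to acetonitrile, measured 0.33 hour after dosing insect-cell-expressed CYP3A4 in a cell-free format. Screening used 10 uM in duplicate before concentration-response follow-up.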

[15] = biological target: Cytochrome P450 2C19 (Homo sapiens) (UniProt P33261); assay: NVS_ADME_hCYP2C19: NovaScreen (NVS) CYP450-related Enzyme Activity (ADME) Assay for human CYP2C19 (AID 2283113; active = hit-call score of the fitted dose curve at least 0.9, where 1 is the maximum;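 note: potency for inhibition seen as loss of fluorescent signal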)
Summary of the method: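 Cell-free recombinant human CYP2C19 from insect cells, fluorescent substrate; activity read by fluorescence intensity 1 h after dosing. Primary screen in duplicate at 10 uM; actives retested in concentration series. Signal loss versus acetonitrile negative control.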

[16] = biological target: rat CYP2A1, Cyp2a1 (gene 24894) (UniProt P11711); assay: NVS_ADME_rCYP2A1: NovaScreen (NVS) CYP450-related Enzyme Activity (ADME) Assay for rat CYP2A1 (AID 2283114)
Chain of rat CYP2A1, Cyp2a1 (gene 24894) (P11711 whole entry, looked up): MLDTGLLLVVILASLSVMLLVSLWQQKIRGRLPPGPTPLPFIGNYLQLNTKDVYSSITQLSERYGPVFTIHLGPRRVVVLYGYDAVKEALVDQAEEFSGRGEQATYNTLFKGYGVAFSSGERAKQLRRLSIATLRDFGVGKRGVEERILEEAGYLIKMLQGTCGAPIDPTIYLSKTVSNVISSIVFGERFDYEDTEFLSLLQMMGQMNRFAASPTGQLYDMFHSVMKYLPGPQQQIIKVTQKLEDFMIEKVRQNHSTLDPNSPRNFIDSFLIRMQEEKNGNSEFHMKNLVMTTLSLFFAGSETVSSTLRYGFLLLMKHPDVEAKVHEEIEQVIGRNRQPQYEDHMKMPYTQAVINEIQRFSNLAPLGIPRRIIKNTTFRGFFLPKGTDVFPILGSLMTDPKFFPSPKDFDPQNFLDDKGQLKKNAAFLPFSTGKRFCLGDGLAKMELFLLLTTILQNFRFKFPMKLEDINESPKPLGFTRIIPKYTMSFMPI
Summary of the method: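 Cell-free fluorescence enzyme-activity read on recombinant rat CYP2A1, taken 0.75 h post-dosing. Compounds were screened in duplicate at 10 uM, then hits tested in concentration series (max 20 uM); inhibition scored relative to acetonitrile baseline.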

Measured: AC50

Chain of E-selectin (Homo sapiens) (P16581 whole entry, looked up): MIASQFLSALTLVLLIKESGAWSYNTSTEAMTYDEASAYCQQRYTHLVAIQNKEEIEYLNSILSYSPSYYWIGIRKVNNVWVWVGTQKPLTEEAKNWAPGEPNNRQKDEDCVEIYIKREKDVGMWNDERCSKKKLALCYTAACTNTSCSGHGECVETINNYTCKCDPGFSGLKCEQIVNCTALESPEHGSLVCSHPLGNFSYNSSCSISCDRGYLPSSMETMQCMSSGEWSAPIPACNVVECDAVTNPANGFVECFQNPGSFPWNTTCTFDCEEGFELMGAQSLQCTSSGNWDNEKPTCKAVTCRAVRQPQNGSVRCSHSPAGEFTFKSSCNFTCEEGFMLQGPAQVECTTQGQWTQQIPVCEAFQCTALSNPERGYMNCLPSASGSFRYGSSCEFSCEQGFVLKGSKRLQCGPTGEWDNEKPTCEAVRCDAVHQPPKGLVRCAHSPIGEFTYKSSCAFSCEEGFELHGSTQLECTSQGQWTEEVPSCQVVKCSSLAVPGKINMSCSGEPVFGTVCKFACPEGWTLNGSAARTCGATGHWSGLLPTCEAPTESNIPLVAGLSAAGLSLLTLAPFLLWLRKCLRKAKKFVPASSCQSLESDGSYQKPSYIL

O=C(O)C(F)(F)C(F)(F)C(F)(F)C(F)(F)C(F)(F)C(F)(F)C(F)(F)F
inactive: [1] | [2] | [3] | [4] | [5] | [6] | [7] | [8] | [9] | [10] | [11]
active: [5] 44.3 µM | [10] 237 nM

Cc1cc(C)nc(NC(=O)NS(=O)(=O)c2ccccc2C(=O)OC2COC2)n1
inactive: [1] | [2] | [3] | [4] | [5] | [6] | [7]

CNC(=O)/C=C(\C)OP(=O)(OC)OC
inactive: [1] | [2] | [3] | [4] | [5] | [6] | [7]

CC1(c2ccc(Oc3ccccc3)cc2)OC(=O)N(Nc2ccccc2)C1=O (configuration not stated)
inactive: [4]
active: [1] 19.8 µM | [2] 15.6 µM | [3] 34.1 µM | [5] 11.8 µM | [6] 16.9 µM | [7] 30.3 µM

OCCOc1ccccc1
inactive: [1] | [2] | [3] | [4] | [5] | [6] | [7]

CNC(=O)Oc1cccc(N=CN(C)C)c1
inactive: [1] | [3] | [4] | [5] | [7]
active: [2] 18.7 µM | [6] 17.9 µM

CCOc1nc(NC)nc(NC(=O)NS(=O)(=O)c2ccccc2C(=O)OC)n1
inactive: [1] | [2] | [3] | [4] | [5] | [6] | [7]

CCCN(CCC)c1c([N+](=O)[O-])cc(C(F)(F)F)cc1[N+](=O)[O-]
inactive: [1] | [3] | [8]
active: [2] 15.4 µM | [4] 15 µM | [5] 24.9 µM | [6] 24.4 µM | [7] 20 µM

CC(C)(C)C(O)C(Oc1ccc(Cl)cc1)n1cncn1 (configuration not stated)
active: [2] 12.9 µM | [4] 3.38 µM | [5] 10.6 µM | [6] 15 µM | [8] 7.34 µM and 2.41 µM | [13] 7.11 µM | [10] 5.02 µM and 7.84 µM | [15] 1.29 µM and 1.71 µM and 1.18 µM | [16] 3.66 µM
inactive: [1] | [2] | [3] | [4] | [5] | [6] | [7] | [12] | [13] | [10] | [14]

COC(=O)c1ccccc1CS(=O)(=O)NC(=O)Nc1nc(OC)cc(OC)n1
inactive: [1] | [2] | [3] | [4] | [5] | [6] | [7]

N#CN
inactive: [1] | [2] | [3] | [4] | [5] | [6] | [7]

CNC(=O)Oc1ccccc1OC(C)C
inactive: [1] | [2] | [3] | [4] | [5] | [6] | [7]

CC(C)OC(=O)Nc1cccc(Cl)c1
inactive: [1] | [2] | [3] | [4] | [5] | [6]
active: [7] 1.76 µM

C[C@H]1[C@H](c2ccc(Cl)cc2)SC(=O)N1C(=O)NC1CCCCC1
active: [1] 27 µM | [2] 15.2 µM | [5] 13.6 µM | [6] 18.1 µM | [7] 9.32 µM | [15] 7.38 µM
inactive: [3] | [4]

CCOCN(C(=O)CCl)c1c(C)cccc1CC
inactive: [3] | [4] | [5]
active: [1] 36 µM | [2] 17.1 µM | [6] 27.1 µM | [7] 15.9 µM | [15] 5.09 µM
